Experimental data: PubChem BioAssay AID1159580 (chemical genetic matrix, 2015)
Among all 5,500 compounds or so, about 2,000 (36%) were called active. Roughly 18% stayed inconclusive and do not appear here. Cut-off read from the data, not from the text of the source: active = normalized growth mostly below about 0.91 (no sharp cut-off); inconclusive = no clear call, values can overlap the other calls; inactive = mostly above about 0.92. The list shows a part of the results.

Assay: chemical genetic growth profiling, strain panel (AID 1159580);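 note: tested at 20 µM; growth read once vehicle control cultures reached saturation at 30 °C; 1 = growth at the plate median or of vehicle wells; lower values mean less growth of the strain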
Conditions: S. cerevisiae deletion strains, growth OD
[1] = locus YAL021C, strain ccr4, hits give low values
[2] = locus YAL026C, strain drs2, hits give low values
[3] = locus YAL030W, strain snc1, hits give low values
[4] = locus YBL061C, strain skt5, hits give low values
[5] = locus YBR009C, strain hhf1, hits give low values
[6] = locus YBR023C, strain chs3, hits give low values
[7] = locus YBR171W, strain sec66, hits give low values
[8] = locus YBR231C, strain swc5, hits give low values
[9] = locus YBR279W, strain paf1, hits give low values
[10] = locus YCL011C, strain gbp2, hits give low values
[11] = locus YCL016C, strain dcc1, hits give low values
[12] = locus YCL061C, strain MRC1, hits give low values
[13] = locus YCL069W, strain vba3, hits give low values
[14] = locus YCR088W, strain abp1, hits give low values
[15] = locus YDL005C, strain med2, hits give low values
[16] = locus YDL040C, strain nat1, hits give low values
[17] = locus YDR001C, strain nth1, hits give low values
[18] = locus YDR069C, strain doa4, hits give low values
[19] = locus YDR137W, strain rgp1, hits give low values
[20] = locus YDR159W, strain sac3, hits give low values
[21] = locus YDR297W, strain sur2, hits give low values
[22] = locus YDR334W, strain swr1, hits give low values
[23] = locus YDR335W, strain msn5, hits give low values
[24] = locus YDR392W, strain spt3, hits give low values
[25] = locus YEL003W, strain gim4, hits give low values
[26] = locus YEL037C, strain rad23, hits give low values
[27] = locus YEL061C, strain CIN8 (second series), hits give low values
[28] = locus YER015W, strain faa2, hits give low values
[29] = locus YER016W, strain bim1, hits give low values
[30] = locus YER111C, strain swi4, hits give low values
[31] = locus YER155C, strain BEM2 (second series), hits give low values
[32] = locus YFR010W, strain ubp6, hits give low values
[33] = locus YGL167C, strain pmr1, hits give low values
[34] = locus YGL173C, strain kem1, hits give low values
[35] = locus YGL227W, strain vid30, hits give low values
[36] = locus YGL240W, strain doc1, hits give low values
[37] = locus YGL253W, strain hxk2, hits give low values
[38] = locus YHR013C, strain ard1, hits give low values
[39] = locus YHR027C, strain rpn1, hits give low values
[40] = locus YHR142W, strain chs7, hits give low values
[41] = locus YJL092W, strain hpr5, hits give low values
[42] = locus YJL095W, strain BCK1 (second series), hits give low values
[43] = locus YJL115W, strain asf1, hits give low values
[44] = locus YJL129C, strain trk1, hits give low values
[45] = locus YJL154C, strain vps35, hits give low values
[46] = locus YJL164C, strain tpk1, hits give low values
[47] = locus YJL166W, strain qcr8, hits give low values
[48] = locus YJL187C, strain SWE1, hits give low values
[49] = locus YKL160W, strain elf1, hits give low values
[50] = locus YKR026C, strain gcn3, hits give low values
[51] = locus YKR091W, strain srl3, hits give low values
[52] = locus YLL001W, strain dnm1, hits give low values
[53] = locus YLL026W, hits give low values
[54] = locus YLL041C, strain sdh2, hits give low values
[55] = locus YLR027C, strain aat2, hits give low values
[56] = locus YLR221C, strain rsa3, hits give low values
[57] = locus YLR258W, strain gsy2, hits give low values
[58] = locus YLR262C, strain YPT6 (second series), hits give low values
[59] = locus YLR320W, strain mms22, hits give low values
[60] = locus YLR342W, strain FKS1, hits give low values
[61] = locus YLR357W, strain rsc2, hits give low values
[62] = locus YLR370C, strain arc18, hits give low values
[63] = locus YLR384C, strain iki3, hits give low values
[64] = locus YML120C, strain ndi1, hits give low values
[65] = locus YMR058W, strain fet3, hits give low values
[66] = locus YMR125W, strain sto1, hits give low values
[67] = locus YMR129W, hits give low values
[68] = locus YMR205C, strain PFK2, hits give low values
[69] = locus YMR231W, strain pep5, hits give low values
[70] = locus YNL071W, strain lat1, hits give low values
[71] = locus YNL209W, strain ssb2, hits give low values
[72] = locus YNL248C, strain rpa49, hits give low values
[73] = locus YNL322C, strain KRE1 (second series), hits give low values
[74] = locus YNR049C, strain mso1, hits give low values
[75] = locus YOR001W, strain rrp6, hits give low values
[76] = locus YOR070C, strain gyp1, hits give low values
[77] = locus YOR080W, strain dia2, hits give low values
[78] = locus YOR083W, strain WHI5, hits give low values
[79] = locus YOR106W, strain vam3, hits give low values
[80] = locus YOR265W, strain rbl2, hits give low values
[81] = locus YOR270C, strain vph1, hits give low values
[82] = locus YOR290C, strain snf2, hits give low values
[83] = locus YPL051W, strain arl3, hits give low values
[84] = locus YPL078C, strain atp4, hits give low values
[85] = locus YPL106C, strain sse1, hits give low values
[86] = locus YPL240C, strain hsp82, hits give low values

Measured: normalized growth

C[C@]12C=CC(=O)C=C1CCC1C2[C@@H](O)C[C@@]2(C)C1CC[C@]2(O)C(=O)COP(=O)(O)O (some centres not stated)
inactive: [1] 1.01 | [2] 1 | [3] 1 | [4] 0.995 | [5] 1 | [6] 0.998 | [7] 0.995 | [8] 1.01 | [9] 1.01 | [10] 1 | [11] 0.995 | [12] 0.995 | [13] 1.01 | [14] 1.01 | [15] 1 | [16] 0.997 | [17] 1 | [18] 0.998 | [19] 1.02 | [20] 0.98 | locus YDR195W, strain ref2 0.954 | [21] 1 | [22] 1.01 | [23] 0.998 | [24] 0.96 | [25] 1.01 | [26] 1.04 | [27] 0.999 | [28] 0.999 | [29] 0.99 | [30] 0.998 | [31] 1.01 | [32] 1.01 | [33] 1 | [34] 1 | [35] 0.996 | [36] 0.996 | [37] 0.995 | [38] 1 | [39] 1 | locus YHR030C, strain SLT2, hits give low values 1.04 | locus YHR079C, strain IRE1, hits give low values 1.02 | [40] 0.999 | [41] 0.993 | [42] 0.994 | locus YJL095W, strain BCK1, hits give low values 0.977 | [43] 0.995 | [44] 1 | [45] 1.01 | [46] 0.995 | [47] 1.01 | [48] 1.01 | locus YJR066W, strain TOR1, hits give low values 0.973 | [49] 1 | [50] 0.984 | [51] 1 | [52] 1 | [53] 0.992 | [54] 1 | [55] 1.01 | locus YLR113W, strain HOG1, hits give low values 0.984 | [56] 1.01 | [57] 1 | [58] 1.01 | [59] 1 | [60] 0.989 | [61] 0.983 | [62] 1 | [63] 1 | [64] 1.01 | [65] 0.996 | [66] 0.98 | [67] 1.01 | [68] 0.992 | [69] 1 | [70] 1 | locus YNL183C, strain NPR1, hits give low values 0.973 | [71] 1 | [72] 1.02 | [73] 1 | [74] 1.01 | [75] 1.01 | [76] 0.994 | [77] 0.998 | [78] 1.01 | [79] 1.01 | locus YOR231W, strain MKK1, hits give low values 1.02 | [80] 0.995 | [81] 1.03 | [82] 1.02 | [83] 1.01 | [84] 1 | [85] 1.01 | [86] 0.996 | locus YPL256C, strain CLN2, hits give low values 0.997

OC1CC2CCCC(C1)N2Cc1ccccc1 (configuration not stated)
inactive: [1] 1.01 | [2] 0.993 | [3] 1 | [4] 0.932 | [5] 0.989 | [6] 1 | [7] 0.987 | [8] 0.988 | [9] 1 | [10] 1.01 | [11] 0.998 | [12] 0.997 | [13] 1 | [14] 1 | [15] 0.992 | [16] 0.998 | [17] 1 | [18] 0.989 | [19] 0.974 | [20] 0.963 | locus YDR195W, strain ref2 0.913 | [21] 0.998 | [22] 1.01 | [23] 1 | [24] 0.901 | [25] 1 | [26] 1 | [27] 1 | [28] 1 | [29] 0.986 | [30] 0.982 | [31] 0.989 | [32] 1 | [33] 0.99 | [34] 0.997 | [35] 0.986 | [36] 0.977 | [37] 0.989 | [38] 0.953 | [39] 1 | [40] 1.01 | [41] 1.02 | [42] 1 | [43] 1 | [44] 0.993 | [45] 1 | [46] 1 | [47] 0.998 | [48] 1 | [49] 1 | [50] 1 | [51] 0.999 | [52] 0.986 | [53] 0.988 | [54] 1 | [55] 1 | [56] 1 | [57] 0.986 | [58] 0.956 | [59] 0.99 | [60] 0.995 | [61] 0.959 | [62] 1.01 | [63] 0.996 | [64] 1.02 | [65] 1 | [66] 0.988 | [67] 0.994 | [68] 0.978 | [69] 1 | [70] 1.01 | [71] 1 | [72] 0.981 | [73] 1 | [74] 0.999 | [75] 1.01 | [76] 0.995 | [77] 0.998 | [78] 1.01 | [79] 1 | [80] 0.99 | [81] 0.99 | [82] 0.955 | [83] 1 | [84] 1 | [85] 0.98 | [86] 1
